Laboratory results: publication PMC11024108

Each substance was assayed against Malate dehydrogenase, mitochondrial (UniProt P40926) (assay: cross-link between two proteins; cross-linking mass spectrometry).

Sequence of Succinate dehydrogenase [ubiquinone] flavoprotein subunit, mitochondrial, P31040 (P31040 whole entry): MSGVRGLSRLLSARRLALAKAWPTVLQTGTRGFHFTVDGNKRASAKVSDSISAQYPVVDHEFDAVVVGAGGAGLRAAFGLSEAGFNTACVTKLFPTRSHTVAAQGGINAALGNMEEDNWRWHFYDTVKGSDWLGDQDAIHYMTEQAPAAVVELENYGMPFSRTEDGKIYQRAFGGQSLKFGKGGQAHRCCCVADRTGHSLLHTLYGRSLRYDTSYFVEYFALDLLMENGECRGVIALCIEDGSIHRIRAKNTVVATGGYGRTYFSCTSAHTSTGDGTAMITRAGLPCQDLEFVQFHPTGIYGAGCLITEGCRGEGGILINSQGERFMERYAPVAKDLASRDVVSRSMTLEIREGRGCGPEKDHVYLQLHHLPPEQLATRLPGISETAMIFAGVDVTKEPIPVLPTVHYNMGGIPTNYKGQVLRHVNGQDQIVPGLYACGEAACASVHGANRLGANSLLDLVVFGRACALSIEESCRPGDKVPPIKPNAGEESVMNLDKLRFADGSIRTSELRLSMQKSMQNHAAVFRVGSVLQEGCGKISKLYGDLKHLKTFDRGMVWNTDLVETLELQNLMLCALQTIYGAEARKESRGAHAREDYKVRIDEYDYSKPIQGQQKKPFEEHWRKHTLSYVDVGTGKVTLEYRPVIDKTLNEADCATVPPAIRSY
Sequence of Peptidyl-prolyl cis-trans isomerase F, mitochondrial, P30405 (P30405 whole entry): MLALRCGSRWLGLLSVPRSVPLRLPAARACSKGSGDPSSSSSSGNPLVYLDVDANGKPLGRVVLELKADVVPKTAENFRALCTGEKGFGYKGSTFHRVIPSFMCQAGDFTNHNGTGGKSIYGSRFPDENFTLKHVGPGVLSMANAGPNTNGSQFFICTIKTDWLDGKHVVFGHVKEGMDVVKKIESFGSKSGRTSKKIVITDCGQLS

Listed as a hit, yes:
Aldehyde dehydrogenase family 1 member B1, mitochondrial, P30837
Dihydrolipoyl dehydrogenase, mitochondrial, P09622
Peptidyl-prolyl cis-trans isomerase F, mitochondrial, P30405
Succinate dehydrogenase [ubiquinone] flavoprotein subunit, mitochondrial, P31040
Aldehyde dehydrogenase, mitochondrial, P05091
Glutathione reductase, mitochondrial, P00390
